From PubChem BioAssay
Pf Dd2 inh – qHTS Primary assay for Inhibitors of Plasmodium falciparum Dd2 growth in vitro; Potency, µM (top dose mostly 28.9 µM), without a hit: top-dose activity, negative = inhibition, actives largely listed as inhibitors; P. falciparum Dd2 growth, SYBR Green, 72 h; 120,000 compounds, 4.3% hits; active means well fitted inhibition curve with a large enough effect;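 further: plate controls were DMSO vehicle for no effect and reference drug for full effect; nearly all actives have a fitted effect of over 65% in size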
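Readout: SYBR Green fluorescence, 485 nm excitation, 535 nm emission, after ~16 h lysis at 37C. Before that, Dd2-infected red cells (2.5% hematocrit) grew 72 h with compound, 29 uM top final concentration.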
* hit, by the source's call; i = inactive; [ ] = another dose, or the depositor's remark. The full list was thinned out, with hits kept by preference. Potency means the concentration at half of the fitted maximal effect.

SMILES | Pf Dd2 inh
COCCNC(=O)[C@@H]1CCC[C@@H](NCc2nccn2C)CN(C)C(=O)C1 | 2%[44.1 µM]
FC(F)(F)c1ccc(CN2CCCC3(CC(Cc4ccccc4)=NO3)C2)cc1 (centres undefined) | -15%
Cc1cnc(CC2CCN(S(=O)(=O)c3cn(C)cn3)C2)n1Cc1ccccc1 (centres undefined) | -19%
COc1ccccc1CN1CCc2nc(C(=O)Nc3ccc(Cl)cc3)oc2CC1 | -4%[44.1 µM]
COC(=O)c1ccc2nc(C[C@@H]3C[C@@H](C(C)C)[C@H](CNC(=O)c4ccccc4)C=C3C)[nH]c2c1 | 8.9µM*
Cc1noc(-c2cn(C3CCN(C(=O)Cc4ccsc4)C3)nn2)n1 (centres undefined) | i
Cc1ccc(-c2nc3sc(CCNC(=O)c4ccco4)c(C)n3n2)cc1 | i
CC(=O)Nc1cccc(-c2csc(CN3CCCC(C)(NC(C)=O)C3)c2)c1 (centres undefined) | i
N#Cc1ccc(CN2CC(CNC(=O)Nc3ccccc3)C3(C2)CN(c2ccccc2)C3)cc1 (centres undefined) | i
CO[C@H]1C(=O)N(C(C)C)[C@H]1C1CCN(S(=O)(=O)c2ccc3c(c2)OCCO3)CC1 | -22%
CN(Cc1cccnc1)c1nc2c(c(=O)[nH]1)CCN(Cc1ccc3cc[nH]c3c1)CC2 | i[5.79 µM]
CC(C)CCN1CCC(O)(c2csc(CN3CCc4ccccc4C3)n2)CC1 | 13µM*
CCOc1ccc(CCNC(=O)c2nn(-c3ccc(OC)c(Cl)c3)c(=O)c3c2c2ccccc2n3C)cc1OCC | 2.8µM*
Cc1nn2c(c1-c1ccccc1C(C)C)N(Cc1ccc3c(c1)CCO3)CCC2 | 7.1µM*
Cc1ccc(C(=O)NC[C@H]2O[C@@H](CC(=O)N3CCc4ccccc43)[C@H](O)[C@@H]2O)cc1 | i
CN(CCO)C[C@@H]1CN(C(=O)Cc2c(F)cccc2Cl)C[C@@H]1CO | -2%
CC(C)(C)c1ccc(-c2cc(C[C@H]3CNCC[C@H]3CC(=O)N3CCN(c4ccc(F)cc4)CC3)no2)cc1 | i
CS(=O)(=O)CC[C@H](NC(=O)C1=C[C@@H](NC(=O)Nc2ccc(F)cc2F)[C@@H](O)[C@H](O)C1)C(N)=O | -10%
COc1ccc(NC(=O)c2ccc3c(c2)OCCN(C2CCC2)C3)c(F)c1 | i
CCOc1cccc(C2Nc3ccccc3-c3cc(C)nn32)c1O (centres undefined) | 1µM*
O=C(C[C@@H]1O[C@H](CNC(=O)Nc2cccc(F)c2)[C@@H](O)[C@H]1O)Nc1ccccc1 | 17%[44.1 µM]
CC1=C[C@@H](CNC(=O)CC2(CC(=O)O)CCCC2)[C@H](C(C)C)C[C@H]1Cc1nc2ccc(F)cc2[nH]1 | i
O=C(Cc1ccncc1)N1CCC(N2C(=O)C3(CCCCC3)C2c2ccccc2)CC1 (centres undefined) | i
CC(=O)Nc1ccc(C(=O)N2CCN(c3cc(-c4ccc(F)cc4)[nH]n3)CC2)cc1 | i
Cc1nnc(N2CCC(C(=O)NC3CCCCC3)CC2)c2nn(-c3ccc(Cl)cc3)c(C)c12 | 12%
SMILES | Pf Dd2 inh
Cc1ccccc1-c1nc(C2CC(=O)N(c3ccc(F)cc3)C2)no1 (centres undefined) | 36%
COc1cccc(C2=CC(c3cc(Br)ccc3F)n3nnnc3N2)c1 (centres undefined) | -5%
COc1ccc(-c2nc(C(C)C)nc3c2CCN(C(=O)C2CC2)CC3)cc1 | i
CCCN(CC1CCOC1)S(=O)(=O)c1ccc(C)cc1C (centres undefined) | i[5.79 µM]
COc1ccccc1Cn1ccn(CC(=O)Nc2c(C)cc(C)cc2C)c(=O)c1=O | 10%
O=C(Nc1ccc2c(c1)CN(Cc1ccccc1F)C(=O)CO2)c1ccc(Cl)cc1 | -1%
CN1CCC(N(C)C(=O)CCC[C@@H]2[C@H]3CCCN4CCC[C@@H](CN2Cc2ccccc2)[C@@H]34)CC1 | -12%
CCCC1(C2CCN(C(=O)CCCn3cncn3)CC2)NC(=O)NC1=O (centres undefined) | -17%
CCCC(=O)NC1CCN(c2ccc(C)cc2)C1=O (centres undefined) | -12%
O[C@H]1CC[C@@H](Cc2cc(-c3ccccc3)on2)O[C@@H]1CNC1CCCCC1 | 4.5µM*
O=C1CN(C(=O)c2cnc3ccccn3c2=O)CCN1Cc1ccc(F)cc1 | -10%
CC1=C[C@@H](CNC(=O)C2CC2)[C@H](C(C)C)C[C@H]1CC(=O)N1CCOCC1 | i
O=C(NC[C@H]1Cn2c(-c3ccc(F)cc3)cnc2CO1)c1ccc(Cl)cc1 | i
CC(C)N(Cc1ccccc1)C(=O)CN1C(=O)CSc2ccc(S(=O)(=O)N3CCCC3)cc21 | 7.9µM*
CCN(CC)c1cc(CCC(=O)NCCc2ccccn2)ccn1 | -13%
COc1ccc(C2Cn3nnc(-c4noc(CC5CCCCC5)n4)c3CO2)cc1 (centres undefined) | i
CCS(=O)(=O)N1CCC2(CC1)CN(C1CCC1)CC2COC (centres undefined) | -21%
COC(=O)C[C@@H]1CCN(C(=O)COc2ccccc2)C[C@@H]1CC1=NCCc2cc(OC)c(OC)cc21 | i
O=C(O)CCc1ccnc(N2CCCC2)c1 | 7%
CN(C)C(=O)c1cccc2c1CCN2C(=O)c1ccc(F)cc1 | i
CC1CCC(NC(=O)c2noc(-c3ccccc3F)n2)CC1 (centres undefined) | -25%
CCc1ccc(CN2CCc3nc(N4CCN(c5ccccc5F)CC4)ncc3C2)cc1 | 8.9µM*
COCc1nc(C2CCCN(C(=O)c3ccsc3)C2)no1 (centres undefined) | 26%
CC(C)c1ccc(S(=O)(=O)c2nnn3c2nc(N2CCCC2)c2sccc23)cc1 | 0%
O=c1n(-c2ccncc2)nc2n1CCN(Cc1cccc3ccccc13)C2 | -16%
SMILES | Pf Dd2 inh
Cc1ccc(CN2C[C@@H]3C[C@H]2C(=O)N(CC2CC2)c2ccccc2O3)cc1 | 10µM*
CC(=O)NCCCC(=O)N1CCN(c2cccc(C=O)c2)C(=O)C1 | 6%
COc1ccc(C2=NOC3(CCN(Cc4ccc(F)cc4)C3)C2)cc1 (centres undefined) | 4µM*
O=C(N[C@@H]1CN(Cc2ccc(Cl)c(F)c2)C[C@H]1CO)C1CCC1 | -27%
O=[S+]([O-])(c1cccc(C(F)(F)F)c1)N1CCn2c(nnc2C2CCCNC2)C1 (centres undefined) | -1%
COc1cc(SC)c(OC)cc1CN1CCC2(CC(=O)NC2=O)C1 (centres undefined) | -13%
O=C(c1cncc(Br)c1)N1CCC(c2nc(C3CCOCC3)no2)CC1 | i
COCCOC(=O)C1=C(C)N=C2SC=C(CC(=O)NCc3cccc(F)c3)N2C1c1ccccc1 (centres undefined) | -18%
COc1ccc(CCN2C(=O)c3[nH]nc(-c4ccccc4O)c3C2c2ccccc2)cc1 (centres undefined) | 8.9µM*
COC1C(=O)N(c2cccc(F)c2)C12CCN(C(=O)CCc1c[nH]c3ccccc13)CC2 (centres undefined) | 7.9µM*
CCn1cc(-c2nc3cc(S(=O)(=O)NC(C)C)ccc3n2C(C)C)cn1 | -18%
CNC(=O)c1noc([C@@H]2CC(F)(F)CN2Cc2cc(C)nn2C)n1 | i
COc1ccc(NC(=O)CSc2nc3ccccc3n2CC(=O)Nc2cccc(C)c2C)cc1 | 2%
CCn1c(=N)n(CCOc2ccc(Br)cc2)c2ccccc21 | 5µM*
CCCC1CCN(C(=O)c2coc(COc3ccc4ccc(OC)cc4c3)n2)C1 (centres undefined) | -21%
